Potency and affinity values are given separately. Records with an inconclusive call do not appear. Unmarked numbers belong to inactive results.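 The calls were made as follows: active = luminescence drop in HepG2 cells whose fitted half-effect dose is at most twice the top valid dose; inconclusive = flat curve with 30 to 70% signal loss, or unreliable fit; inactive = the rest.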
Experiment: HepG2 hepatoma cell viability loss – plate reader, dry powder, cytotoxicity control, dose response (AID 651947)
Details: ATP luminescence (CellTiter-Glo), 48 h, stronger effect = lower value; at 26 µM unless noted
`c1ccc(CSc2ncc(-c3ccccc3)o2)cc1` gave a max activity of -32.2% [at 0.195 µM]. Compound `c1ccc(CSc2nnc(-c3cnco3)o2)cc1` has a max activity of -31.7% [at 12 µM]. For `O=C(Cc1ccccc1)c1nnc(-c2ccccc2)o1`, the max activity was -24.7% [at 0.8 µM]. With `CS(=O)(=O)c1cccc(CSc2nnc(-c3ccccc3)o2)c1` the max activity was -12.6% [at 0.38 µM]. `FC1(F)CN(CCSc2nnc(-c3ccccc3)o2)C1` gave a max activity of -36.2% [at 0.8 µM]. In the case of `Clc1ccccc1-c1nnc(SCc2ccccc2)o1`, the max activity is reported as -37.6% [at 6 µM]. `Clc1ccc(-c2nnc(SCc3cn(-c4ccccc4)nn3)o2)cc1` showed a max activity of -13% [at 3 µM]. In the case of `c1ccc(CSc2nnc(C3CCCC3)o2)cc1`, the max activity is reported as -59.1% [at 6 µM]. For `CN(C)CCSc1nnc(-c2ccccc2)o1`, the max activity was -18.8% [at 0.195 µM]. In the case of `Cc1nnc(SCc2ccccc2)o1`, the max activity is reported as -55.2% [at 0.195 µM]. Work on `COc1cccc(-c2nnc(SCc3ccccc3)o2)c1` yielded a max activity of 22.1% [at 12 µM]. Work on `CS(=O)(=O)c1cccc(-c2nnc(SCc3ccccc3)o2)c1` yielded a max activity of 26.3% [at 0.8 µM]. In the case of `c1ccc(CSc2nnc(C3CCCCC3)o2)cc1`, the max activity is reported as 16.5% [at 3 µM]. `c1ccc(-c2nnc(SCCC3OCCCO3)o2)cc1` showed a max activity of 12.9% [at 0.8 µM]. Compound `c1ccc(Cn2cc(CSc3nnc(C4CCC4)o3)nn2)cc1` has a max activity of -18.3% [at 0.38 µM].
